PubChem BioAssay
Unmarked numbers belong to inactive results. The source made the active and inactive calls.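 How the source made its calls: active means thallium flux through the channel raised or lowered by more than 3 SD from vehicle-only wells, actives on both sides; inactive means the rest.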

Tested on: R275C/beta2Delta
Experiment: modulators of BK channel variants, profiling panel, selectivity assay, cell-based, U2OS BacMam, thallium flux, beta subunits (AID 1259406);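 further: initial slope of Thallos dye fluorescence rise after thallium is added; log ratio against the mean of 0.3% DMSO vehicle wells on the same plate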
Settings: at 30 µM

Compound | log fold change Tl+ flux
N#Cc1ccc(NCCc2ccccn2)c([N+](=O)[O-])c1 | -0.049
Cc1cc(CNCC(O)C(F)(F)F)no1 (stereo not given) | -0.018
CSC(NCc1cccnc1)=C(C#N)S(=O)(=O)c1ccc(Cl)cc1 | 0.0872 (active)
Cc1c(C(=O)Nc2ccc(N3CCOCC3)c(Cl)c2)cnn1-c1ccc(F)cc1 | -0.0229
Cc1nc(C)c(C(=O)O)c(-c2ccsc2)c1C(=O)O | -0.00263
CCCCCCCCCCCC(=O)N1CC(=O)NC(=O)C1 | 0.0154
Cc1cccc(N=Cc2cc(Cl)cc(Cl)c2O)c1C | 0.0671
Cc1ccc(I)cc1[N+](=O)[O-] | -0.016
Cc1ccccc1C=C1N=C(c2ccccc2)OC1=O | 0.0102
O=C(NNc1c(Cl)cccc1Cl)c1csc(Cc2c(Cl)cccc2Cl)n1 | 0.00139
CCSc1n[nH]c(=S)s1 | 0.0134
COc1cc(C(F)(F)F)nc2ccc(C#CCOC(=O)Nc3cccc(Cl)c3)cc12 | -0.0125
CC12CCC(c3c1nn(-c1ccccc1)c3C(F)(F)F)C2(C)C (stereo not given) | 0.0124
COC(=O)C1=C(C)NC(C)=C(C(=O)OC)C1c1ccccc1 | -0.018
O=C(C(=NN=Cc1ccc2c(c1)OCO2)c1ccccc1)c1ccccc1 | 0.000499
COc1ccc(Cl)cc1N1C(=O)C=C(c2ccccc2)C1=O | 0.00976
O=c1[nH]nc(N2CCSCC2)[nH]1 | -0.00725
Clc1ccc(-c2nc(-c3cnccn3)no2)cc1 | 0.0101
NNC(=O)Cc1csc2nc(-c3ccccc3)nn12 | 0.0113
CN(C)C=Nc1cc(Cl)c(-n2cccc2)cc1Oc1ccc(Cl)cc1 | -0.0155

Compound | log fold change Tl+ flux
Oc1ccccc1C=NCCN=Cc1ccccc1O | 0.0216
CC(C)(C)OC(=O)N1CCC(c2nc(-c3ccc(Cl)s3)cs2)CC1 | 0.0302
O=S(=O)(Cc1nc(-c2ccc3c(c2)OCCO3)cs1)c1ccccn1 | 0.0317
Cn1c(SCCS(=O)(=O)c2ccc(OC(F)(F)F)cc2)nnc1C(F)(F)F | -0.0306
Cc1ccc(S(N)(=O)=O)c(I)c1 | -0.00341
O=C(Nc1ccc(OC(F)(F)F)cc1)OC1CN(C(c2ccccc2)c2ccccc2)C1 | -0.0123
CCN1CCC(O)(C#Cc2ccccc2)CC1 | 0.0235
COC(=O)c1ccc(C=Cc2cccc(Cl)c2)s1 | -0.00722
CCc1[nH]c(=S)[nH]c(=O)c1C#N | 0.00491
O=C(CC1SC(=NC2CC3C=CC2C3)NC1=O)Nc1ccccc1Cl (stereo not given) | 0.032
O=S(=O)(Cc1nc(C=Cc2cc(C(F)(F)F)cc(C(F)(F)F)c2)no1)c1ccc(Cl)cc1 | 0.0281
O=C1CSC(=S)N1N=Cc1cccnc1 | 0.0173
O=C(NC1CCSC1)c1ccccc1NS(=O)(=O)c1ccccc1 (stereo not given) | -0.158 (active)
CCOC(=O)c1nn(-c2ccc(C(C)(C)C)cc2)c(=O)c(C#N)c1C | -0.219 (active)
O=C(NNC(=O)c1ccc2nonc2c1)c1cccc(C(F)(F)F)c1 | 0.036
CCOC(=O)C(C)Oc1ccc(NS(=O)(=O)c2cc(OC)ccc2OC)cc1Cl (stereo not given) | -0.0738
O=C(Nc1ccc(-n2ccc(C(F)(F)F)n2)cc1)C1=Cc2cc(Cl)ccc2OC1 | 0.035
CC(=O)c1sc(SCc2ccc(Cl)cc2)c2c1CC(C)(C)CC2=O | -0.0422
Cc1cc(-c2nn(C)c(=O)c3ccccc23)cc(C)c1O | -0.0115
Cn1ncc2ccccc2c1=O | 0.0689

Tested on: R275C/beta4
Experiment: as above
Settings: at 30 µM

Compound | log fold change Tl+ flux
N#Cc1ccc(NCCc2ccccn2)c([N+](=O)[O-])c1 | 0.0115
Cc1cc(CNCC(O)C(F)(F)F)no1 (stereo not given) | 0.0165
CSC(NCc1cccnc1)=C(C#N)S(=O)(=O)c1ccc(Cl)cc1 | 0.0736
Cc1c(C(=O)Nc2ccc(N3CCOCC3)c(Cl)c2)cnn1-c1ccc(F)cc1 | 0.0362
Cc1nc(C)c(C(=O)O)c(-c2ccsc2)c1C(=O)O | 0.00868
CCCCCCCCCCCC(=O)N1CC(=O)NC(=O)C1 | -0.0342
Cc1cccc(N=Cc2cc(Cl)cc(Cl)c2O)c1C | 0.00158
Cc1ccc(I)cc1[N+](=O)[O-] | 0.00957
Cc1ccccc1C=C1N=C(c2ccccc2)OC1=O | 0.00185
O=C(NNc1c(Cl)cccc1Cl)c1csc(Cc2c(Cl)cccc2Cl)n1 | -0.00534
CCSc1n[nH]c(=S)s1 | 0.0178
COc1cc(C(F)(F)F)nc2ccc(C#CCOC(=O)Nc3cccc(Cl)c3)cc12 | -0.00958
CC12CCC(c3c1nn(-c1ccccc1)c3C(F)(F)F)C2(C)C (stereo not given) | -0.0271
COC(=O)C1=C(C)NC(C)=C(C(=O)OC)C1c1ccccc1 | 0.0507
O=C(C(=NN=Cc1ccc2c(c1)OCO2)c1ccccc1)c1ccccc1 | -0.138 (active)
COc1ccc(Cl)cc1N1C(=O)C=C(c2ccccc2)C1=O | 0.0143
O=c1[nH]nc(N2CCSCC2)[nH]1 | 0.0241
Clc1ccc(-c2nc(-c3cnccn3)no2)cc1 | 0.00987
NNC(=O)Cc1csc2nc(-c3ccccc3)nn12 | 0.0106
CN(C)C=Nc1cc(Cl)c(-n2cccc2)cc1Oc1ccc(Cl)cc1 | -0.0061

Compound | log fold change Tl+ flux
Oc1ccccc1C=NCCN=Cc1ccccc1O | 0.00607
CC(C)(C)OC(=O)N1CCC(c2nc(-c3ccc(Cl)s3)cs2)CC1 | 0.0463
O=S(=O)(Cc1nc(-c2ccc3c(c2)OCCO3)cs1)c1ccccn1 | -0.00702
Cn1c(SCCS(=O)(=O)c2ccc(OC(F)(F)F)cc2)nnc1C(F)(F)F | -0.0219
Cc1ccc(S(N)(=O)=O)c(I)c1 | 0.00339
O=C(Nc1ccc(OC(F)(F)F)cc1)OC1CN(C(c2ccccc2)c2ccccc2)C1 | 0.0956 (active)
CCN1CCC(O)(C#Cc2ccccc2)CC1 | -0.01
COC(=O)c1ccc(C=Cc2cccc(Cl)c2)s1 | -0.0416
CCc1[nH]c(=S)[nH]c(=O)c1C#N | 0.0228
O=C(CC1SC(=NC2CC3C=CC2C3)NC1=O)Nc1ccccc1Cl (stereo not given) | 0.0398
O=S(=O)(Cc1nc(C=Cc2cc(C(F)(F)F)cc(C(F)(F)F)c2)no1)c1ccc(Cl)cc1 | -0.0177
O=C1CSC(=S)N1N=Cc1cccnc1 | 0.00843
O=C(NC1CCSC1)c1ccccc1NS(=O)(=O)c1ccccc1 (stereo not given) | -0.0828 (active)
CCOC(=O)c1nn(-c2ccc(C(C)(C)C)cc2)c(=O)c(C#N)c1C | -0.26 (active)
O=C(NNC(=O)c1ccc2nonc2c1)c1cccc(C(F)(F)F)c1 | 0.0129
CCOC(=O)C(C)Oc1ccc(NS(=O)(=O)c2cc(OC)ccc2OC)cc1Cl (stereo not given) | -0.0156
O=C(Nc1ccc(-n2ccc(C(F)(F)F)n2)cc1)C1=Cc2cc(Cl)ccc2OC1 | -0.0139
CC(=O)c1sc(SCc2ccc(Cl)cc2)c2c1CC(C)(C)CC2=O | 0.00684
Cc1cc(-c2nn(C)c(=O)c3ccccc23)cc(C)c1O | 0.0138
Cn1ncc2ccccc2c1=O | -0.014
